Source: PubChem (The Scripps Research Institute Molecular Screening Center)
This excerpt belongs to a sample that is enriched for hits.
TTR transcr act: TTR transcription activation, primary screen; actives 1.3% (n = 92,000); SH-SY5Y TTR promoter Gaussia luciferase, luminescence; 100% = recombinant luciferase protein wells; activation, % at 16.7 µM;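 active = activation above the mean of all tested compounds plus 3 SD, cut at about 9.5% in these data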;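 note: cells exposed to compounds for one day before reading; 0% = median of all test compound wells on the plate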
TTR inh HuH7: counter-screen for TTR activators: TTR transcription inhibitors in HuH7 cells; shares compounds with TTR transcr act; HuH7 TTR promoter-Gaussia luciferase reporter, luminescence; inhibition, % at 16.7 µM; actives 4% (n = 1,100);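 active = average inhibition above the solvent-only control wells' mean plus 3 SD, cut at about 15% in these data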;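 note: 0% = cells with DMSO only and 100% = cells with inhibitor control FD; inhibitors lower well luminescence so higher value means more inhibition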
TTR act confirm: human TTR transcription activation, confirmation | shares compounds with TTR transcr act | SHSY5Y TTR promoter Gaussia luciferase, luminescence; 100% = purified Lucia enzyme wells, no cells | AID 1117280 | 1,100 tested, under 10 active | activation, % at 16.7 µM;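 active = mean activation above a set limit taken from the earlier primary screen, cut at about 11% in these data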;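 note: 0% = DMSO-treated cells and 100% = recombinant Lucia luciferase without cells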
* marks the source's active call; other numbers are inactive results.

SMILES | TTR transcr act | others
CNc1nc(N)c([N+](=O)[O-])c(Nc2ccccc2)n1 | 1
NC(=O)c1sc2nc3c(c(-c4ccco4)c2c1N)CCC3 | 0
O=C(OCc1cn(Cc2ccc(F)c(F)c2)nn1)N1CCCC1 | 0
Cc1nn(C)c(C)c1CCC(=O)N1CCCC(C(=O)c2cccc(OC(C)C)c2)C1 (stereo not given) | 10* | TTR inh HuH7=1;TTR act confirm=0
COc1ccc(S(=O)(=O)N2CCCCC2)cc1NC(=O)c1ccc(CS(C)(=O)=O)cc1 | 1
O=C(Nc1ccc2oc(-c3ccncc3)nc2c1)c1ccc2c(c1)OCCO2 | -1
O=C(COc1ccc(F)cc1Cl)Nc1nnc(-c2ccc(F)c(F)c2)o1 | -1
CC1(c2nnnn2-c2ccc3c(c2)OCCO3)CSCC(=O)N1CCc1c[nH]c2ccccc12 (stereo not given) | -1
CCOC(=O)[C@@]12CCCC=C1N(CCc1ccc(Cl)cc1)C(=O)[C@H]2CC(=O)NCc1cccc2ccccc12 | -1
C1CCCN(CCCCN2CCCCCC2)CC1 | 10* | TTR inh HuH7=-10;TTR act confirm=0
C/C(=N\NC(=O)C(N)=O)c1cccc([N+](=O)[O-])c1 | 3
O=C(O)c1ccccc1Nc1ccc([N+](=O)[O-])cc1C(=O)O | 1
CCCC1CCC2(CCCN2CCOC(=O)Nc2cccc(Cl)c2)CC1 (stereo not given) | -1
Cc1ccc2cccc(S(=O)(=O)Nc3ccc4c(c3)OCO4)c2n1 | 14* | TTR inh HuH7=-19;TTR act confirm=2
CCC(C)(C)n1nnnc1C(c1cc2cc(C)cc(C)c2[nH]c1=O)N1CCCC1 (stereo not given) | -2
CCCCCCCCN1C(=O)[C@@H](CC(=O)NCc2ccc(C)o2)C[C@@]2(C(=O)OC)C1=C[C@H](C(C)C)O[C@@H]2C1CC1 | -1
CC(C)n1nnnc1C1(C)CCSCC(=O)N1Cc1cccc(C(F)(F)F)c1 (stereo not given) | 3
CC(C)(C)OC(=O)[C@H](Cc1ccccc1)NCC(=O)OCc1ccc(C(=O)NCc2ccccc2)cc1 | -1
O=C(Cc1ccc(Nc2nc3ccc(Br)cc3[nH]2)cc1)NCCc1cccs1 | -5
O=C(NCCc1nc2ccccc2[nH]1)c1cccc(Br)c1 | 4
CN(C)Cc1cc2ccccc2c2c1COC2 | 12* | TTR inh HuH7=-13;TTR act confirm=-1
O=C(Cc1cccc(NC(=O)C2CCCN(C(=O)C3CC3)C2)c1)Nc1ccc(C(=O)N2CCCCC2)cc1 (stereo not given) | 1
Cc1noc(C)c1COc1ccc(C(=O)Nc2ccccn2)cc1 | 0
CCc1cccc(NC(=O)CN2C(=O)NC3(CCCCCCC3)C2=O)c1 | 3
CNC(C#Cc1ccccc1)c1ccccc1C(F)(F)F (stereo not given) | 4
SMILES | TTR transcr act | others
O=C1CCC[C@H]2C[C@H](NCc3ccccc3Cl)CC[C@]23CCCN13 | 0
O=C1C[C@@H](O)[C@H](O)c2cccc(O)c21 | 1
Cc1ccccc1-n1c(SCC(=O)Nc2ccccc2)nc2nc3c(cc2c1=O)CCCC3 | 13* | TTR inh HuH7=-15;TTR act confirm=-1
CCCCNC(=O)C[C@@H]1C(=O)N(CCc2ccc(Cl)cc2)C2=CCCCC[C@]21C(=O)OC | 1
N/C(CCN1CCOCC1)=N/O | 10* | TTR inh HuH7=-16;TTR act confirm=0
CCCC[C@H]1C2CC(OC(=O)Nc3ccc(F)cc3)C(C2)[C@H]2CCCCN21 (stereo not given in full) | -1
COc1ccccc1C(=O)NC1CCCCN(Cc2ccccc2C)C1=O (stereo not given) | 0
O=C1Oc2ccccc2C2(O)C3CCCCCC3C12 (stereo not given) | 13* | TTR inh HuH7=-11;TTR act confirm=0
Brc1ccc(N2O[C@H]3C=C[C@@H]2C3)nc1 | 0
C#CCOCCOCCOCCNc1nc(N2CCOCC2)nc(N2CCN(C(=O)[C@H](CC(N)=O)n3cc([C@@H](N)C(C)C)nn3)CC2)n1 | -1
O=C(CCc1ccccc1)N1CCCC1 | 11* | TTR inh HuH7=-5;TTR act confirm=0
COC(=O)Cn1c(=O)c(C)nc2ccccc21 | 0
COC(=O)c1ccc(CSc2nc3ccccc3s2)o1 | -1
Cc1ccc(NC(=O)CC(C)c2ccccc2)cc1S(=O)(=O)N1CCOCC1 (stereo not given) | -5
Cc1ccc2nc(SCC(=O)N3CCCC3)[nH]c2c1 | 2
CC(C)(C)C(=O)Nc1nc(NC(=O)C(C)(C)C)nc(-c2ccccc2Cl)n1 | 10* | TTR inh HuH7=0;TTR act confirm=-1
COc1ccccc1NC(=O)OC1CC2CC1[C@H]1CCCCN1[C@H]2Cc1ccccc1 (stereo not given in full) | 0
CC(C)c1ccc(NC2CCCN(C(=O)c3cnc4ccccn4c3=O)C2)cc1 (stereo not given) | 0
CCC(=O)Nc1cc(Cl)ccc1N1CCN(C(=O)CC)CC1 | 12* | TTR inh HuH7=-4;TTR act confirm=0
